# Screening results (PubChem)
# Only some compounds are listed: those with a hit (about 9.2% of all), similar ones and a draw of the others.
# SMN2 splice up = SMN2 splice variant enhancement; HEK293 SMN2-luciferase splicing reporter, luminescence, 30-36 h; Potency, µM (top dose mostly 46.1 µM), for inactives: at the highest dose activity change, positive = activation, actives largely listed as activators; 2.8% of 210,000 active; further: % of control where 0% means no effect; nearly all actives have a fitted effect of over 55% in size
#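 qHTS luciferase splicing reporter: luminescence rises when SMN2 exon 7 is included in transfected HEK293 cells. Compound exposure lasted 30-36 h at 37C, with 4.5 mM final sodium butyrate as control, followed by a ONE-Glo read.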
# ELG1 genotox = genotoxicity induction in ELG1-luciferase HEK293T cells. HEK293T ELG1-luciferase reporter, luminescence, 16 h. Potency, µM (titrated, usually from 46 µM), without a hit: at the highest dose activity change, positive = activation, hits mostly activators. 1.3% of 330,000 active. AID 504466; further: % of control where 0% means no effect; nearly all actives have a fitted effect of over 60% in size
#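 After overnight (16 hr) compound treatment at 37 °C, ELG1-luciferase HEK293T cells were lysed with ONE-Glo; luminescence quantified 30 min later at room temperature.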
# ELG1 repair inh = inhibitors of ELG1-dependent DNA repair in HEK293T cells; HEK293T ELG1-luciferase reporter, luminescence, 16 h; DNA damage induced by 5-fluorouridine; Potency, µM (highest dose often 46.1 µM), for inactives: at the highest dose activity change, negative = inhibition, most hits filed as inhibitors; 2.3% of 330,000 active; AID 504467; further: on the % scale 0 is the no-effect control and ±100 the full control effect; nearly all actives have a fitted effect of over 55% in size
#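 Overnight (16 hr) co-exposure of 2,000 cells/well to 5-fluorouridine and compound at 37 °C preceded detection. Luciferase was quantified via ONE-Glo luminescence; loss of signal denotes inhibition.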
# FLuc counter = counter-screen for miR-21 project: firefly luciferase inhibitors or activators. Potency, µM (series often up to 57.5 µM), inactives show at the top dose activity change, negative = inhibition, hits mostly inhibitors. P08659. 6.9% of 360,000 active. purified FLuc, Km substrates, luminescence inhibition;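 further: plate controls were vehicle for no effect and reference inhibitor for full effect; nearly all actives have a fitted effect of over 55% in size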
# Target sequence (P08659 whole entry, looked up): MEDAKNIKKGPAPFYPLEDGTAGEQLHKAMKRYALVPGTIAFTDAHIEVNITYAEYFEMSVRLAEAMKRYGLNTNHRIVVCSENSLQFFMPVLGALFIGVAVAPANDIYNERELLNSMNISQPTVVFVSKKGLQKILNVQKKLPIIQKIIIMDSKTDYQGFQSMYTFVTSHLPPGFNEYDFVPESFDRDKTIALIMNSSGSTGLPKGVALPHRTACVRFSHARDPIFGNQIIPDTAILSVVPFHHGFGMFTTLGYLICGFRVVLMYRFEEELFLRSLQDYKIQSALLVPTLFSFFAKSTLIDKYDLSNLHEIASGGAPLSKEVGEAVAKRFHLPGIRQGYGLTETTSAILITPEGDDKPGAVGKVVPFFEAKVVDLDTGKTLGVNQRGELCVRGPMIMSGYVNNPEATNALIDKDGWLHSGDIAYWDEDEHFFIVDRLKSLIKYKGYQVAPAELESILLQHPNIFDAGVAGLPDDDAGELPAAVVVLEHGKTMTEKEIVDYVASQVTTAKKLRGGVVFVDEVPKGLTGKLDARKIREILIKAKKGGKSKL
#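 Purified P. pyralis luciferase, 10 nM final, with Km-level 10 uM D-luciferin and 10 uM ATP in 50 mM Tris acetate pH 7.5, 10 mM Mg acetate, 0.01% Tween-20, 0.05% BSA; 6-point qHTS titration about 60 µM downward; luminescence read.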
# NPC1 promoter act = activates the NPC1 promoter. Huh7 NPC1 promoter luciferase reporter, 24 h. Potency, µM (series often up to 9.22 µM), for inactives: at the highest dose activation, most hits filed as activators. 2.4% of 320,000 active. AID 485313; further: % of control where 0% means no effect; nearly all actives have a fitted effect of over 60% in size
#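 Compounds in DMSO were transferred onto Huh7 NPC1-luciferase reporter cells pre-incubated 2 h; after 24 h at 37 °C, Amplite reagent was dispensed and luminescence recorded 10 min later.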
# Rab9 prom act = activators of Rab9 promoter; Potency, µM (titrated, usually from 9.22 µM), inactives show at the highest dose activation, negative = inhibition, hits mostly activators; AID 485297; Huh7 Rab9 promoter-luciferase reporter, luminescence, 24 h; 2.8% of 320,000 active; further: % of control where 0% means no effect; nearly all actives have a fitted effect of over 60% in size
#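 Steps: seed 1500 Huh7 Rab9-luc cells per well, rest 2 h at 37 °C; add compound in DMSO; incubate 24 h; add luciferase reagent, 10 min ambient; read luminescence.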
# The depositor's hits bear a star; ? = inconclusive; . = no result given; [ ] = remark or other dose. The call rests on the fitted dose curve; in most records, active means well fitted curve in the direction sought with a large enough effect; inconclusive means small, poorly fitted or top-dose-only effect, or another doubt; inactive means no such curve, though single readings can be large; an effect the other way counts as inactive or inconclusive. Potency means the concentration at half of the fitted maximal effect.
SMILES,SMN2 splice up,ELG1 genotox,ELG1 repair inh,FLuc counter,NPC1 promoter act,Rab9 prom act
NC(=O)c1ccsc1NC(=O)COC(=O)c1nc(Cl)ccc1Cl,.,-3%,23%,-4%,0%,-3%
COc1ccc(OC(=O)c2ccc(Cl)cc2)c(C(C)=O)c1,.,15%,?,?,-5%,-3%
CN(C)c1ccc(CNC(=O)c2ccc(Cn3c(SCc4ccccc4)nc4cccnc43)cc2)cc1,6%,.,.,2.7µM*,.,.
CCOc1ccc(C(=S)NC2CCCCC2)cc1,3%,14%,?,12µM*,3.2µM*,?
CCOc1ccccc1NC(=O)c1ccc2oc(=O)c(S(=O)(=O)c3ccc(F)cc3)cc2c1,-2%,.,.,3%,.,.
CCOc1cc(CNC(=O)C(NS(=O)(=O)c2cccs2)C(C)C)cc(OCC)c1OCC (configuration not stated),.,.,.,0%,.,.
Cc1ccc(Cl)c(NC(=O)COC(=O)c2ccccc2C(=O)c2ccc(Cl)c([N+](=O)[O-])c2)c1Cl,-109%,-16%,18µM*,3%,-22%,-16%
O=C(NC(=S)NC1CCS(=O)(=O)C1)c1ccccc1 (configuration not stated),.,8%,-4%,4%,-6%,2%
COc1cc(O)c(C(C)=O)c(CC(=O)O)c1,.,2%,11%,-1%,-3%,-2%
COc1ccc(/C=N/Nc2ccc(C(=O)O)cc2)c(OC)c1OC,.,16%,?,15µM*,2.8µM*,3.2µM*
Cc1ccc(C=Nc2cccnc2N)cc1,?,-2%,?,6.7µM*,-3%,2%
CC1CCN(c2nc3ccc(C(=O)NCCCN4CCCCC4)cc3s2)CC1,.,?,?,?,?,-40%
CC1CN(c2nc3ccccn3c(=O)c2/C=C(\C#N)C(N)=O)CC(C)O1 (configuration not stated),.,0%,-2%,0%,2%,13%
O=C(Nc1ccc(N2CCCCCC2)cc1)c1ccccc1Cl,14µM*,?,?,11µM*,21%,?
Cc1oc(S(=O)(=O)N2CCOCC2)cc1C(=O)Nc1ccc(F)cc1,.,-4%,23µM*,-2%,4%,1%
O=C(Nc1nccs1)c1ccc(-c2ccc(F)c(Cl)c2)o1,.,-1%,?,6µM*,?,?
CC(=O)OC1CC2C(C)(C)CCC(=O)[C@@]2(C)C2CC[C@@]3(C)C(c4ccoc4)OC(=O)C4OC43[C@]12C (some centres not stated),5%,.,.,.,.,.
O=C(C[C@H]1C/C=C\C[C@H](Cc2ccc(F)cc2)C(=O)O[C@@H](c2ccccc2)CNC1=O)N[C@H](CO)Cc1ccccc1,.,0%,?,.,.,.
COc1ccc(-c2nnc(SCC(=O)N3CCOCC3)o2)cc1OC,12%,-1%,-1%,-2%,-2%,-2%
COc1ccc(-c2nn(-c3ccccc3)cc2C(=O)NCC2CCCO2)cc1 (configuration not stated),.,-6%,?,?,0%,3%
COc1cccc(NC(=O)c2cnsn2)c1,-12%,?,?,?,29%,15%
Cc1cc(N2CCOCC2)n2ncc(-c3ccccc3Cl)c2n1,.,9.2µM*,?,2.7µM*,2.5µM*,2.5µM*
CCCSc1ncc(Cl)c(C(=O)N2CCN(c3ccc(OC)cc3)CC2)n1,-33%,.,.,-12%,.,.
Cc1ccsc1C(=O)NCCc1nnc2ccccn12,.,?,?,?,?,2.5µM*
COc1cccc(C=O)c1OC(=O)N1CCOCC1,.,-3%,-4%,-4%,1%,-1%
O=C(CSc1nnc(-c2ccc3c(c2)OCCO3)o1)N1CCCC1,?,?,?,6.7µM*,?,2.5µM*
Fc1cc(Br)ccc1COc1ccc(-c2nnco2)cc1,.,?,?,?,2.5µM*,2.5µM*
COc1cccc(N2CCN(C(=O)c3cccc(NC(=O)c4nsc5ccccc45)c3)CC2)c1,.,.,.,1.9µM*,.,.
Cc1ccc(COc2ccc(/C=N/O)cc2)cc1,10µM*,?,?,5.4µM*,?,1.3µM*
COc1cccc(C(=O)Nc2c3c(nc4c2CCC4)CCCC3)c1,-1%,-1%,-1%,-2%,-1%,-3%
